# Experimental data reported in PubChem BioAssay (EPA / NIEHS).
# Inconclusive results are not listed. Activity calls are given as the source filed them. The calls were made as follows, unless noted: active = hit-call score of the fitted dose curve at least 0.9, where 1 is the maximum; inconclusive = response in the unintended direction; inactive = score below 0.9.
# Target: Hepatocyte nuclear factor 4-alpha (Homo sapiens) (UniProt P41235)
# Experiment: ATG_HNF4a_TRANS: Attagene TRANS-FACTORIAL HepG2 Assay for human Hepatocyte Nuclear Factor 4 alpha (HNF4a) (AID 2282982)
# Details: HepG2 HNF4a transactivation reporter, mRNA readout
# Method in brief: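 Transient MRTU transfection of HepG2, 24 h dosing. Readout: reporter mRNA via RT-PCR + capillary electrophoresis, fluorescence; activity fit upward relative to DMSO control.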
# Sequence of Hepatocyte nuclear factor 4-alpha (Homo sapiens) (P41235 whole entry, looked up): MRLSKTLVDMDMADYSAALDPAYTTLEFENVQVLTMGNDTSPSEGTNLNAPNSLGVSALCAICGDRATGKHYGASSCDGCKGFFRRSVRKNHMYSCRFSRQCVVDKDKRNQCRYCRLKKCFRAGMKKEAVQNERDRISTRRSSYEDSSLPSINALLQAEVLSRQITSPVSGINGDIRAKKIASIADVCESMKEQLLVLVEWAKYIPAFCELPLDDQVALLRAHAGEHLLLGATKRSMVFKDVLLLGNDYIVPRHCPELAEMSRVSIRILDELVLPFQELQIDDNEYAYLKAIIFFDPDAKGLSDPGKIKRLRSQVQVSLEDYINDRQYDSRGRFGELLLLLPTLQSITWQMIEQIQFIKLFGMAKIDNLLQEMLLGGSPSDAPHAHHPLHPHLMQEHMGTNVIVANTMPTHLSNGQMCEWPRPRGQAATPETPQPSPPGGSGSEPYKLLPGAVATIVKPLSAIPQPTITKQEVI
row,SMILES,outcome
1,OCCOc1cccc(OCCO)c1,inactive
2,CCCCc1ccc(N)cc1,inactive
3,O=C1c2ccccc2C(=O)N1SC1CCCCC1,inactive
4,NCCNCCN,inactive
5,Nc1ccc(F)c([N+](=O)[O-])c1,inactive
6,Nc1cccc(S(=O)(=O)c2cccc(N)c2)c1,inactive
7,COc1ccc(OC)c(OC)c1,inactive
8,NNc1nc(-c2ccc(N)cc2)cs1,inactive
9,Cc1ccccc1C=O,inactive
10,CC(C)(C)c1n[nH]c(=S)n(N)c1=O,inactive
11,CCCC(=O)OCCC(C)CCC=C(C)C (stereo not drawn),inactive
12,CCC(O)CO (stereo not drawn),inactive
13,CCc1c(C)cc(N)c(CC)c1N,inactive
14,CN(C)CCCN,inactive
15,O=C(O)c1cccc(C(F)(F)F)c1,inactive
16,C=CC(C)(CCC=C(C)C)OC=O (stereo not drawn),inactive
17,CC1=CCC2C(C1)C2(C)C (stereo not drawn),inactive
18,Cc1ccc2sc3cccc(C)c3c2c1,inactive
19,O=Nc1ccc(Nc2ccccc2)cc1,inactive
20,COC(=O)c1ccc(C)cc1,inactive
21,CNC[C@H](O)c1cccc(O)c1,inactive
22,CCOC(=S)SSC(=S)OCC,inactive

# Test system: not listed separately
# Experiment: ATG_M_06_TRANS: Attagene TRANS-FACTORIAL HepG2 Assay for M06 Transcription Factor (Internal Marker) (AID 2282983);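 also: reporter transcript level by RT-PCR then capillary electrophoresis fluorescence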
# Details: HepG2 Attagene TRANS M06 internal marker reporter
# Method in brief: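 Multi-reporter-transfected HepG2, 24 h treatment; reporter transcripts quantified via RT-PCR, primer-extension labelling and CE. DMSO-normalized gain-of-signal fit.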
row,SMILES,outcome
1,OCCOc1cccc(OCCO)c1,inactive
2,CCCCc1ccc(N)cc1,inactive
3,CC(C)c1ccc(C(C)C)cc1,inactive
4,NCCNCCN,inactive
5,Nc1cccc(S(=O)(=O)c2cccc(N)c2)c1,inactive
6,C=C(C)C(=O)Nc1ccc(Cl)c(Cl)c1,inactive
7,COc1ccc(OC)c(OC)c1,inactive
8,Clc1sc(Cl)c(Cl)c1Cl,inactive
9,COC(=O)OC,inactive
10,NNc1nc(-c2ccc(N)cc2)cs1,inactive
11,O=P(c1ccccc1)(c1ccccc1)c1ccccc1,inactive
12,CCCC(=O)OCCC(C)CCC=C(C)C (stereo not drawn),inactive
13,CC(C)(C)NC(N)=O,inactive
14,O=C(O)COCCN1CCN(C(c2ccccc2)c2ccc(Cl)cc2)CC1 (stereo not drawn),inactive
15,CN(C)CCCN,inactive
16,O=C(O)c1cccc(C(F)(F)F)c1,inactive
17,C=CC(C)(CCC=C(C)C)OC=O (stereo not drawn),inactive
18,CC(=O)OCCC(C)CC(C)(C)C (stereo not drawn),inactive
19,CC1=CCC2C(C1)C2(C)C (stereo not drawn),inactive
20,Cc1ccc2sc3cccc(C)c3c2c1,inactive
21,CCCCCC(=O)OCCc1ccccc1,inactive
22,CC(C)c1cccc(O)c1,inactive
23,COC(=O)c1ccc(C)cc1,inactive
24,COC(=O)Cc1cccc2ccccc12,inactive

# Test system: not listed separately
# Experiment: ATG_M_32_TRANS: Attagene TRANS-FACTORIAL HepG2 Assay for M32 Transcription Factor (Internal Marker) (AID 2282984);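 also: transcript level of a background control reporter unit measured by RT-PCR and capillary electrophoresis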
# Details: HepG2 Attagene TRANS M32 internal marker reporter
# Method in brief: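 Read-out: fluorescent reporter cDNA fragments resolved by capillary electrophoresis after RT-PCR of total RNA. Transfected HepG2 cells were exposed to chemical for 24 h. Activity scored in the positive direction relative to DMSO.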
row,SMILES,outcome
1,O=C1OC2(c3cc(Br)c(O)c(Br)c3Oc3c2cc(Br)c(O)c3Br)c2c(Cl)c(Cl)c(Cl)c(Cl)c21,inactive
2,CCCCc1ccc(N)cc1,inactive
3,O=C1c2ccccc2C(=O)N1SC1CCCCC1,inactive
4,CC(C)c1ccc(C(C)C)cc1,inactive
5,NCCNCCN,inactive
6,Nc1ccc(F)c([N+](=O)[O-])c1,inactive
7,Nc1cccc(S(=O)(=O)c2cccc(N)c2)c1,inactive
8,COc1ccc(OC)c(OC)c1,inactive
9,Clc1sc(Cl)c(Cl)c1Cl,inactive
10,COC(=O)OC,inactive
11,NNc1nc(-c2ccc(N)cc2)cs1,inactive
12,Cc1ccccc1C=O,inactive
13,O=P(c1ccccc1)(c1ccccc1)c1ccccc1,inactive
14,CCCC(=O)OCCC(C)CCC=C(C)C (stereo not drawn),inactive
15,O=C(O)COCCN1CCN(C(c2ccccc2)c2ccc(Cl)cc2)CC1 (stereo not drawn),inactive
16,CCC(O)CO (stereo not drawn),inactive
17,CCc1c(C)cc(N)c(CC)c1N,inactive
18,CN(C)CCCN,inactive
19,O=C(O)c1cccc(C(F)(F)F)c1,inactive
20,Cc1ccc(Nc2ccc(O)c3c2C(=O)c2ccccc2C3=O)cc1,inactive
21,Cc1ccc(C=O)s1,inactive
22,C=CC(C)(CCC=C(C)C)OC=O (stereo not drawn),inactive
23,CCCCCCCCCOC(C)=O,inactive
24,CC1=CCC2C(C1)C2(C)C (stereo not drawn),inactive
25,CCCCCC(=O)OCCc1ccccc1,inactive
26,O=Nc1ccc(Nc2ccccc2)cc1,inactive
27,CC(C)c1cccc(O)c1,inactive
28,NC(=O)c1ccccc1Cl,inactive
29,COC(=O)c1ccc(C)cc1,inactive
30,CCOC(=S)SSC(=S)OCC,inactive

# Target: Nuclear receptor subfamily 4 group A member 2 (Homo sapiens) (UniProt P43354)
# Sequence (P43354 whole entry, looked up): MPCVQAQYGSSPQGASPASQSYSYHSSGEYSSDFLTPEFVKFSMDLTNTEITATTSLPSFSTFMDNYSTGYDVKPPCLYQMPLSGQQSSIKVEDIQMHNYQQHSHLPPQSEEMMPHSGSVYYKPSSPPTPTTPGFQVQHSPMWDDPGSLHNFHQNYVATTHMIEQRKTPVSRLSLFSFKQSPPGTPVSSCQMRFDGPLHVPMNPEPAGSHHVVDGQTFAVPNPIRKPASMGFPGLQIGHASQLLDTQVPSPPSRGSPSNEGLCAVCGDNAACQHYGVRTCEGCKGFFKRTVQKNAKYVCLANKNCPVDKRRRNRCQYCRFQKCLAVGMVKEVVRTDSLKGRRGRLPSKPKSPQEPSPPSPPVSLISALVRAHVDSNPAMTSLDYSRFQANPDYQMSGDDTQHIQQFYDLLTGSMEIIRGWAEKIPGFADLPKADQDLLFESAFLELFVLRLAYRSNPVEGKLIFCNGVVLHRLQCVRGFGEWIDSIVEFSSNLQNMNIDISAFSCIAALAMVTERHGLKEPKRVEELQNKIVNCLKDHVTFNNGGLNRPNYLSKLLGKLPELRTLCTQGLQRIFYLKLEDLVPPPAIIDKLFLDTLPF
# Experiment: ATG_NURR1_TRANS: Attagene TRANS-FACTORIAL HepG2 Assay for human Nuclear Receptor Related Protein 1 (NURR1) (AID 2282985)
# Details: HepG2 Attagene TRANS reporter, mRNA readout
# Method in brief: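 Read-out: reporter mRNA induction by RT-PCR plus capillary electrophoresis with fluorescence detection, after 24 h dosing of transfected HepG2 cells. Exogenous NR-Gal4 chimera activity drives GAL4-UAS reporter; activity fitted upward versus DMSO.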
SMILES,outcome,AC50
O=C1OC2(c3cc(Br)c(O)c(Br)c3Oc3c2cc(Br)c(O)c3Br)c2c(Cl)c(Cl)c(Cl)c(Cl)c21,inactive,–
CCCCc1ccc(N)cc1,inactive,–
O=C1c2ccccc2C(=O)N1SC1CCCCC1,inactive,–
CC(C)c1ccc(C(C)C)cc1,inactive,–
C=C(C)C(=O)Nc1ccc(Cl)c(Cl)c1,–,69.8 µM (active)
COC(=O)OC,inactive,–
Cc1ccccc1C=O,inactive,–
O=P(c1ccccc1)(c1ccccc1)c1ccccc1,inactive,–
CC(C)(C)NC(N)=O,inactive,–
CCc1c(C)cc(N)c(CC)c1N,inactive,–
CC(=O)OCCC(C)CC(C)(C)C (stereo not drawn),inactive,–
CCCCCCCCCOC(C)=O,inactive,–
CC(C)c1cccc(O)c1,inactive,–
NC(=O)c1ccccc1Cl,inactive,–
COC(=O)c1ccc(C)cc1,inactive,–
CNC[C@H](O)c1cccc(O)c1,inactive,–

# Target: Transcriptional activator Myb (Homo sapiens) (UniProt P10242)
# Sequence (P10242 whole entry, looked up): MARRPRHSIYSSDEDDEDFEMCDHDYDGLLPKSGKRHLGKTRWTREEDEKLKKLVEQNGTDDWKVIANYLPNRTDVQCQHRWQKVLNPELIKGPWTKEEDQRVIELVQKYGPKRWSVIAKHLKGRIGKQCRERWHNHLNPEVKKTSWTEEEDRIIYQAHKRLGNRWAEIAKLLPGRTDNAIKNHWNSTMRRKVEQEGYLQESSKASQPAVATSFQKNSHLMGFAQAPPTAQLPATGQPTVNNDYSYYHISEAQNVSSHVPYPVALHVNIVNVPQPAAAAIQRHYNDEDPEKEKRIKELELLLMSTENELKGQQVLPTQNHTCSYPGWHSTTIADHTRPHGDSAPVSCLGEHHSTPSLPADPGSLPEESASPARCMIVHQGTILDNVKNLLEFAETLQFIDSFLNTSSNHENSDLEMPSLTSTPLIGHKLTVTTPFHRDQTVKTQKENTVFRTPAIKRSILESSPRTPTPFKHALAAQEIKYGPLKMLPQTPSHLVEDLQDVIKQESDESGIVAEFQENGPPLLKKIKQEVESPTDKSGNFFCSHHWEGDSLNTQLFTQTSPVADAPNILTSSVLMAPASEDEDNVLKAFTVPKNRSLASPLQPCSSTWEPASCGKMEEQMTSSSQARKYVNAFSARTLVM
# Experiment: ATG_Myb_CIS: Attagene CIS-FACTORIAL HepG2 Assay for human Myeloblastosis (Myb) Proto-Oncogene Transcription Factor (AID 2282986; active = hit-call score of the fitted dose curve at least 0.9, where 1 is the maximum; inactive = score below 0.9)
# Details: HepG2 Attagene CIS-FACTORIAL Myb reporter transcription; actives raise or lower the signal
# Method in brief: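 In this HepG2 transient-transfection format, cis-regulated reporter mRNA is quantified 24 h post-dosing by RT-PCR with capillary electrophoresis, fitted bidirectionally to DMSO baseline.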
row,SMILES,outcome
1,OCCOc1cccc(OCCO)c1,inactive
2,O=C1OC2(c3cc(Br)c(O)c(Br)c3Oc3c2cc(Br)c(O)c3Br)c2c(Cl)c(Cl)c(Cl)c(Cl)c21,inactive
3,O=C1c2ccccc2C(=O)N1SC1CCCCC1,inactive
4,CC(C)c1ccc(C(C)C)cc1,inactive
5,NCCNCCN,inactive
6,Nc1ccc(F)c([N+](=O)[O-])c1,inactive
7,Nc1cccc(S(=O)(=O)c2cccc(N)c2)c1,inactive
8,C=C(C)C(=O)Nc1ccc(Cl)c(Cl)c1,inactive
9,COc1ccc(OC)c(OC)c1,inactive
10,COC(=O)OC,inactive
11,Cc1ccccc1C=O,inactive
12,CC(C)(C)c1n[nH]c(=S)n(N)c1=O,inactive
13,O=P(c1ccccc1)(c1ccccc1)c1ccccc1,inactive
14,CCCC(=O)OCCC(C)CCC=C(C)C (stereo not drawn),inactive
15,CC(C)(C)NC(N)=O,inactive
16,O=C(O)COCCN1CCN(C(c2ccccc2)c2ccc(Cl)cc2)CC1 (stereo not drawn),inactive

row,SMILES,outcome
1,CCC(O)CO (stereo not drawn),inactive
2,CCc1c(C)cc(N)c(CC)c1N,inactive
3,CN(C)CCCN,inactive
4,O=C(O)c1cccc(C(F)(F)F)c1,inactive
5,Cc1ccc(Nc2ccc(O)c3c2C(=O)c2ccccc2C3=O)cc1,inactive
6,Cc1ccc(C=O)s1,inactive
7,CC(=O)OCCC(C)CC(C)(C)C (stereo not drawn),inactive
8,CCCCCCCCCOC(C)=O,inactive
9,Cc1ccc2sc3cccc(C)c3c2c1,inactive
10,O=Nc1ccc(Nc2ccccc2)cc1,inactive
11,NC(=O)c1ccccc1Cl,inactive
12,COC(=O)c1ccc(C)cc1,inactive
13,CNC[C@H](O)c1cccc(O)c1,inactive
14,CCOC(=S)SSC(=S)OCC,inactive
15,COC(=O)Cc1cccc2ccccc12,inactive
